In the library only some 19% were active in any assay of this set; here they are far more common.
IL-1B inflam inh: qHTS for Inhibitors of Inflammasome Signaling: IL-1-beta AlphaLISA Primary Screen. THP-1 LPS/ATP IL-1B secretion, AlphaLISA, 16 h; hits give low values. activity change, % at 57.5 µM. actives 4.7% (n = 360,000); in the data active = activity change below about -50%; inconclusive = mostly about -30% to -49%
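THP-1 cells pretreated 1 hr with compounds (up to 57.5 uM final), then stimulated with LPS (250 ng/mL final) plus ATP (1.25 mM final); secreted IL-1B measured by AlphaLISA after 16 hr, decreased signal indicating inhibition.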
HT1080NT lethal: qHTS for induction of synthetic lethality in tumor cells producing 2HG: qHTS for the HT-1080-NT fibrosarcoma cell line. Potency, µM (highest dose often 46.1 µM), actives largely listed as cytotoxic. AID 686970, 2013. HT-1080-NT fibrosarcoma viability, CellTiter-Glo ATP luminescence, 48 h. actives 1.6% (n = 360,000);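 also: NT is the 2HG producing partner of a matched IDH1 knockdown line; nearly all actives have a fitted effect of over 55% in size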
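A 48-hour cytotoxicity screen used HT-1080-NT cells plated 2 hours before compound delivery. ATP-based CellTiter-Glo luminescence measured viability, normalized to DMSO and no-cell controls.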
DT40 TDP1 CPT: qHTS for Inhibitors of human tyrosyl-DNA phosphodiesterase 1 (TDP1): qHTS in cells in presence of CPT. actives 12% (n = 420,000). Potency, µM (series often up to 46.2 µM), hits mostly inhibitors. chicken DT40 Tdp1-/-;hTDP1 cells + 20 nM CPT, ATP luminescence, 48 h; also: nearly all actives have a fitted effect of over 55% in size
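Cell growth measured by CellTiter-Glo luminescence after a minimum 48 h, 37 C compound exposure with 20 nM CPT in Tdp1-knockout DT40 cells stably expressing hTDP1, seeded 400/well; qHTS titration format.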
HT1080 IDH1KD tx: qHTS for induction of synthetic lethality in tumor cells producing 2HG: qHTS for the HT-1080-IDH1KD cell line; Potency, µM (highest dose often 46.1 µM), actives largely listed as cytotoxic; actives 2% (n = 360,000); HT-1080 IDH1 knockdown viability, ATP luminescence, 48 h
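After a 2 h attachment period, IDH1KD HT-1080 cells took pin-transferred compound for 48 h at 37 °C; ATP-based luminescence after 10 min room-temperature reagent incubation reported viability.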
TDP1 cell noCPT: qHTS for Inhibitors of human tyrosyl-DNA phosphodiesterase 1 (TDP1): qHTS in cells in absence of CPT; DT40 Tdp1-/- hTDP1 cells, no CPT, ATP luminescence, 48 h; Potency, µM (highest dose often 46.2 µM), usual class: inhibitors; actives 15% (n = 420,000); also: nearly all actives have a fitted effect of over 55% in size
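Stably hTDP1-transfected Tdp1-null chicken DT40 cells were treated with library compounds minus camptothecin and grown for at least 48 hr at 37 °C, after which cellular ATP was quantified by luminescence.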
Large screens that a line does not name were inactive. Unless noted, calls follow the shape of the dose curve; as a rule, active = well fitted curve in the direction sought with a large enough effect; inconclusive = small, poorly fitted or top-dose-only effect, or another doubt; inactive = no such curve, though single readings can be large; an effect the other way counts as inactive or inconclusive.

Cc1ccc(NC(=O)CSc2nnc(CNC(=O)C34CC5CC(CC(C5)C3)C4)n2-c2ccc(F)cc2)cc1	HT1080NT lethal inconclusive, DT40 TDP1 CPT 16.4µM, HT1080 IDH1KD tx inconclusive, TDP1 cell noCPT inconclusive
Cc1ccc(NC(=O)c2ccc(NCCCN3CCC(C)CC3)c([N+](=O)[O-])c2)c(C)c1	IL-1B inflam inh inconclusive, HT1080NT lethal inconclusive, DT40 TDP1 CPT inconclusive, TDP1 cell noCPT 16µM
COc1cc2c(ccc3cc(OC)c(OC)c(O)c32)cc1O	HT1080NT lethal inconclusive, DT40 TDP1 CPT 7.3µM, HT1080 IDH1KD tx inconclusive, TDP1 cell noCPT 9.2µM
CNC(=S)N/N=C/c1c(C)nn(-c2ccccc2)c1Cl	HT1080NT lethal inconclusive, HT1080 IDH1KD tx 8.91µM
COc1ccc2cc(S(=O)(=O)N3CCCC(C)C3)ccc2c1 (stereo unspecified)	IL-1B inflam inh inconclusive, DT40 TDP1 CPT inconclusive, TDP1 cell noCPT 23µM
CCOC(=O)c1sc(Nc2nc(OC)cc(OC)n2)nc1C	DT40 TDP1 CPT inconclusive, TDP1 cell noCPT 21µM
CC(C)(C)C1CCN2CCCC(c3ccc([N+](=O)[O-])cc3)(C1)C21OCCO1 (stereo unspecified)	DT40 TDP1 CPT 20.6µM, TDP1 cell noCPT inconclusive
CN(c1ccc(C(=O)Nc2ccc(CC#N)cc2)cc1)S(C)(=O)=O	none
COc1cc(C(=O)NCCN2C(=O)S/C(=C\c3cccs3)C2=O)cc(OC)c1OC	DT40 TDP1 CPT inconclusive, HT1080 IDH1KD tx inconclusive, TDP1 cell noCPT 16µM
COC(=O)[C@@]12C[C@@H](CC(=O)NCc3cccs3)C(=O)N(CCc3ccc(OC)c(OC)c3)C1=CCC(C)(C)C2	IL-1B inflam inh inconclusive, DT40 TDP1 CPT 21µM, TDP1 cell noCPT inconclusive
Cc1ccccc1C[n+]1cccc2ccccc21	DT40 TDP1 CPT inconclusive, TDP1 cell noCPT 15µM
O=C1CC2(CCN(C(=O)c3cccc([N+](=O)[O-])c3)CC2)Oc2ccccc21	DT40 TDP1 CPT inconclusive, TDP1 cell noCPT inconclusive
CCCCCCCCCC[n+]1ccc(/C=C/c2c(C)[nH]c3ccccc23)c2ccccc21	DT40 TDP1 CPT 0.79µM, TDP1 cell noCPT 1µM (no result: IL-1B inflam inh, HT1080NT lethal, HT1080 IDH1KD tx)
Cc1cc2c(NC(=O)Nc3ccc(C(F)(F)F)cc3)cccc2nn1	IL-1B inflam inh -55.3, DT40 TDP1 CPT inconclusive, TDP1 cell noCPT inconclusive
Fc1ccccc1C1c2cccn2CCN1C(=S)Nc1ccc(Br)cc1 (stereo unspecified)	IL-1B inflam inh -86, DT40 TDP1 CPT 21µM, HT1080 IDH1KD tx inconclusive, TDP1 cell noCPT inconclusive
CCn1c(SCC(=O)c2ccccc2)nc2c(c1=O)SC(C)C2 (stereo unspecified)	DT40 TDP1 CPT inconclusive, TDP1 cell noCPT inconclusive
O=C(Nc1nnc(-c2ccco2)o1)c1ccc([N+](=O)[O-])s1	HT1080NT lethal inconclusive, DT40 TDP1 CPT 8.2µM, HT1080 IDH1KD tx inconclusive, TDP1 cell noCPT 9.2µM
CN(c1cccc(NC(=O)c2ccc(Cl)c(S(=O)(=O)Nc3ccccc3)c2)c1)S(C)(=O)=O	HT1080NT lethal inconclusive, DT40 TDP1 CPT inconclusive, HT1080 IDH1KD tx inconclusive, TDP1 cell noCPT 16µM
CCCCCCCCCCCC(=O)NC(C(=O)O)C(O)c1ccccc1 (stereo unspecified)	none
COc1ccccc1CCn1c(=O)c(-c2cccc(F)c2)nc2cncnc21	none (no result: IL-1B inflam inh, HT1080NT lethal, HT1080 IDH1KD tx)
Cc1cc(C)n(C(=O)CNC(=O)CCc2ccccc2)n1	none
CC(C)Cn1cnc2c1c(=O)n(C)c(=O)n2C	none
N#Cc1ccccc1S(=O)c1ccccc1C(=O)Nc1ccccc1 (stereo unspecified)	none
COc1c2c(nc3occc13)C(CC=C(C)C)(OC)C(OC(C)=O)CC2 (stereo unspecified)	DT40 TDP1 CPT inconclusive, TDP1 cell noCPT inconclusive
CCOC(=O)/C=C1\CN(Cc2ccc(OC)cc2)S(=O)(=O)c2ccc(C(F)(F)F)cc21	DT40 TDP1 CPT 13µM, TDP1 cell noCPT 11µM (no result: IL-1B inflam inh, HT1080NT lethal, HT1080 IDH1KD tx)
Cc1ccc(C(CC(=O)O)NC(=O)CN2C(=O)c3ccccc3C2=O)cc1 (stereo unspecified)	none
O=S(=O)(c1cccc(Br)c1)N1CCN(c2ccnc3cc(Cl)ccc23)CC1	DT40 TDP1 CPT inconclusive, TDP1 cell noCPT 21µM
O=C(Nc1cccc(C(=O)O)c1)/C(=C\c1ccccc1)NC(=O)c1cccc2ccccc12	none
CCOc1cccc(N2C(=O)CC(N(CCc3ccc(OC)c(OC)c3)C(=O)CC)C2=O)c1 (stereo unspecified)	none
Oc1cccc(/C=N/Nc2cc(N3CCCC3)nc(N3CCCC3)n2)c1	IL-1B inflam inh -102.1, DT40 TDP1 CPT inconclusive, TDP1 cell noCPT inconclusive
Nc1nc(Cl)cc(N2CCC(c3cc(-c4ccc(Cl)cc4)n[nH]3)CC2)n1	HT1080NT lethal 22µM, DT40 TDP1 CPT 3.5µM, HT1080 IDH1KD tx 11µM, TDP1 cell noCPT 2.8µM
CC1(C)C[C@H]2C3=CCC4[C@@]5(C)CC[C@H](O[C@@H]6O[C@H](C(=O)O)[C@@H](O)[C@H](O)[C@H]6O)[C@@](C)(CO)C5CC[C@@]4(C)[C@]3(C)C[C@H](O)[C@@]2(CO)[C@@H](O)[C@@H]1O (stereo partly specified)	none
COc1ccc(NC(=O)CC(c2ccc(F)cc2)c2ccc(OC(C)C)cc2)cc1 (stereo unspecified)	DT40 TDP1 CPT inconclusive, TDP1 cell noCPT 21µM
Cn1cccc1/C=C1\Cc2ccccc2C1=O	none
Cc1ccc(Cn2ncc3c(N4CCCC4)ncnc32)cc1	DT40 TDP1 CPT inconclusive, TDP1 cell noCPT inconclusive
Cc1ccc(NC(=O)CCNS(=O)(=O)c2ccc3c(c2)CCN3C(=O)C2CC2)c(Cl)c1	DT40 TDP1 CPT 5.2µM, TDP1 cell noCPT 4.1µM (no result: IL-1B inflam inh, HT1080NT lethal, HT1080 IDH1KD tx)
COc1ccc(-c2cc(C(=O)OCC(=O)Nc3ccc4c(c3)OCO4)c3ccccc3n2)cc1	DT40 TDP1 CPT inconclusive, TDP1 cell noCPT 20.6µM
CN1CCN(CCOC2Cc3ccccc3Sc3ccc(Cl)cc32)CC1 (stereo unspecified)	IL-1B inflam inh -71, DT40 TDP1 CPT inconclusive, TDP1 cell noCPT 21µM
COc1ccccc1N(Cc1cc2ccc(C)cc2[nH]c1=O)C(C)=O	none
C#CCNC(=O)C[C@@H]1C[C@@]2(C(=O)OC)CCCCC=C2N(CCc2ccc(OC)c(OC)c2)C1=O	DT40 TDP1 CPT inconclusive, TDP1 cell noCPT inconclusive
CC[N+](C)(C)CCN(Cc1ccc(Cl)cc1)c1ccccn1	DT40 TDP1 CPT 18µM, TDP1 cell noCPT 9.2µM
O=C(NCCCn1ccnc1)c1cc2nc(-c3ccc(Br)cc3)cc(C(F)(F)F)n2n1	IL-1B inflam inh inconclusive, HT1080NT lethal 23µM, DT40 TDP1 CPT inconclusive, HT1080 IDH1KD tx inconclusive, TDP1 cell noCPT inconclusive
O=C(C1CC1)N1CCN(c2ccnc3cc(Cl)ccc23)CC1	DT40 TDP1 CPT inconclusive, TDP1 cell noCPT inconclusive
CCCc1c(C)[nH]c2ccccc2c1=O	DT40 TDP1 CPT inconclusive, TDP1 cell noCPT inconclusive
O=C(Nc1cc(F)cc(F)c1)c1ccc(NCCc2ccccc2)c([N+](=O)[O-])c1	none

Screening data from PubChem BioAssay.
